Compound activity as filed in PubChem BioAssay.
Gal4-VP16 FLuc: VP16 counterscreen qHTS for inhibitors of ROR gamma transcriptional activity | Potency, µM (series often up to 53.6 µM), without a hit: top-dose activity, negative = inhibition, usual class: inhibitors | Drosophila S2 Gal4-VP16 UAS-luciferase, luminescence, 20 h | AID 2546, 2010 | 310,000 tested, 3.5% active;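 note: Gal4-VP16 expression switched on by copper sulfate through the metallothionein promoter; nearly all actives have a fitted effect of over 50% in size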
PLK1 PBD inh: qHTS for Inhibitors of PLK1-PDB (polo-like kinase 1 - polo-box domain): Primary Screen; Plk1 PBD binding of FITC phosphopeptide, fluorescence polarization; Potency, µM, for the others: max response, negative = inhibition, actives largely listed as inhibitors; 360,000 tested, 2.8% active; Serine/threonine-protein kinase PLK1 (Homo sapiens), P53350; note: series mostly up to about 57 µM; nearly all actives have a fitted effect of over 65% in size
Sfp inh: qHTS Assay for Inhibitors of Bacillus subtilis Sfp phosphopantetheinyl transferase (PPTase); Biochemical Sfp PPTase activity, qHTS; Potency, µM, inactives show largest response in the series, negative = inhibition, actives largely listed as inhibitors; 310,000 tested, 3.5% active; AID 1490, 2009;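 note: the enzyme is Sfp with the accession as filed and its product quenches rhodamine fluorescence; 0% = enzyme reaction without inhibitor and -100% = no enzyme wells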
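Buffer: 50 mM Hepes-Na pH 7.6, 10 mM MgCl2, 0.01% Nonidet P-40, 0.01% BSA. Enzyme 15 nM, pre-exposed to compound 15 min; substrates then added and fluorescence change tracked over 30 min.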
RORgamma inh: qHTS for inhibitors of ROR gamma transcriptional activity; AID 2551, 2010; Potency, µM (highest dose often 53.6 µM), without a hit: at the highest dose activity change, negative = inhibition, usual class: inhibitors; 310,000 tested, 5.4% active; Drosophila S2 Gal4-RORgamma UAS-luciferase reporter, 20 h; note: nearly all actives have a fitted effect of over 60% in size
Target sequence (P51450 whole entry, looked up, the tested form may be a part): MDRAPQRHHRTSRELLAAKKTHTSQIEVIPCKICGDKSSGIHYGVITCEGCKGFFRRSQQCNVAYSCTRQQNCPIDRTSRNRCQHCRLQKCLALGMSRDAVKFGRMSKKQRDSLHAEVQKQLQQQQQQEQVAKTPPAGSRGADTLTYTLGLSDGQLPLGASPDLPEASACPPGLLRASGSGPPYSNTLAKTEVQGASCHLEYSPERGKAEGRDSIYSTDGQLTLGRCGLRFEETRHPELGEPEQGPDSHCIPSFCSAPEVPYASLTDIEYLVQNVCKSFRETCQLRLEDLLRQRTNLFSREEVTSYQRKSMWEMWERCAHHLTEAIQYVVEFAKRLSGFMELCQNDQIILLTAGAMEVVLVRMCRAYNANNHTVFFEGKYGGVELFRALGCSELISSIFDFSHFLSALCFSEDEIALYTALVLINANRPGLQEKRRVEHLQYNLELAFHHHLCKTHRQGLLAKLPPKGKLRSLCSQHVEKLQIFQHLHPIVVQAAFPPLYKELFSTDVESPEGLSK
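Read-out: Photinus luciferase luminescence; inhibitors lower reporter signal. Insect Schneider cells with Gal4-ROR gamma fusion under metallothionein promoter, UAS reporter; 700 uM final copper sulfate induction, 20 hr, ambient temperature.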
ALDH1A1 block: qHTS Assay for Inhibitors of Aldehyde Dehydrogenase 1 (ALDH1A1). Potency, µM (titrated, usually from 75.3 µM), for inactives: at the top dose activity, negative = inhibition, actives largely listed as inhibitors. 220,000 tested, 7.3% active. Aldehyde dehydrogenase 1A1 (Homo sapiens), P00352. Purified ALDH1A1, NADH fluorescence, propionaldehyde substrate; active = well fitted inhibition curve with a large enough effect, not every such curve was filed as active; inconclusive = small, poorly fitted or top-dose-only effect, or another doubt; inactive = no such curve, though single readings can be large or run the other way;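 note: plate controls were no enzyme wells and a reference inhibitor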
* = called active by the depositor; ? = inconclusive; . = no result given; [ ] = remark or other dose. Most compounds without a hit are left out; they make up all but 12% or so of the library. Unless noted, calls come from the whole dose curve; as a rule, active = well fitted curve in the direction sought with a large enough effect; inconclusive = small, poorly fitted or top-dose-only effect, or another doubt; inactive = no such curve, though single readings can be large; an effect the other way counts as inactive or inconclusive. Unless noted, % is set by controls: 0 for no effect and ±100 for the full control effect; potency is the fitted concentration of half-maximal effect.

SMILES	Gal4-VP16 FLuc	PLK1 PBD inh	Sfp inh	RORgamma inh	ALDH1A1 block
CC(=C/c1ccccc1)/C=N/n1c(-c2ccncc2)n[nH]c1=S	-3.3%	-20.5%	-21.8%	?	?
CCOc1cc(C)c(C(C)C)cc1S(=O)(=O)NCc1ccccn1	10.6%	-2.1%	-1.8%	10µM*	14.1µM*
CC(=O)Nc1ccn(C2CC3OCC(NC(=O)C(Cc4ccccc4)NC(=O)OC(C)(C)C)C3O2)c(=O)n1 (stereo not given)	11.8%	.	16.5%	9.8%	.
CC(=O)CSc1ncnc2sc3c(c12)CCCC3	10.7%	6.2%	0.2%	-28.6%	5.2%
CC1(C(=O)O)CCN1C(=O)c1cccc(C(F)(F)F)c1 (stereo not given)	.	-0.1%	.	.	.
COc1ccc(Cl)cc1NC(=S)NC(=O)c1ccco1	.	0.1%	.	.	.
Cc1cc(OI)c(C(C)C)cc1-c1cc(C(C)C)c(OI)cc1C	2.8%	.	56.2µM*	-10.9%	7.0%
Cc1ccccc1-n1nnnc1SCc1cc(=O)n2ccsc2n1	-1.3%	-5.1%	0.8%	?	0.631µM*
CCCOc1ccc(C(F)(F)F)cc1NC(=O)c1cc(C)on1	.	-13.7%	.	.	.
O=C(Nc1cccc(O)c1)c1cc(-c2ccco2)on1	?	-6.6%	-7.4%	12.6µM*	0.5%
O=[N+]([O-])c1cc(/C=N/n2c(-c3cccnc3)n[nH]c2=S)ccc1Cl	?	-20.3%	?	-13.1%	2µM*
C[C@@H](O)CCC[C@H](O)/C=C/[C@H]1[C@H](O)CC(=O)[C@@H]1C/C=C\CCCC(=O)O	-2.8%	.	6.5%	-11.6%	9.0%
CCOC(=O)N1CCN(S(=O)(=O)c2ccc(C(=O)Nc3nnc(CSC)o3)cc2)CC1	?	-3.7%	8.9%	12.6µM*	-3.4%
CC1CC=C(O)C12OCC(C)(C)CO2 (stereo not given)	.	-16.1%	.	.	.
Cc1nc(NC(=O)c2ccccc2)sc1-c1csc(NCc2ccco2)n1	?	?	17.8µM*	20µM*	?
Cc1nc(C(=O)NCC(=O)c2ccc(Cl)cc2)c(C(F)(F)F)o1	12.7%	-4.8%	10.2%	?	?
C[C@@]12CC[C@@H]3[C@H](CCC4=CC(=O)CC[C@]43C)[C@@H]1CC[C@@H]2C(=O)COS(=O)(=O)c1ccc(Br)cc1	.	.	.	.	3.55µM*
Nc1nc(-c2c[nH]c3ccccc23)cs1	11.5%	?	22.4µM*	7.1%	7.94µM*
CC1(C)OC(=O)C2=C(C[C@@H](C3CCCCC3)O[C@H]2c2ccc(Cl)cc2)O1	.	-7.5%	.	.	.
CCN(CC)c1ccc(/C=C2/C(=O)N(c3ccc([N+](=O)[O-])cc3)N=C2N2CCOCC2)cc1	-0.2%	.	19.3%	0.9%	4.47µM*
CSc1ccccc1C(=O)NC1CCCCC1	3.9%	-2.2%	14.9%	34.6%	6.9%
Cc1ccc(N2C(=S)NC3c4cc(Cl)ccc4OC2(C)C3C(=O)N(C)C)cc1 (stereo not given)	-20.4%	-18.8%	-12.8%	11.2µM*	5.2%
CCc1ccc(NC(=S)NC(=O)c2c(-c3ccccc3Cl)noc2C)cc1	?	-2.6%	4.2%	2.51µM*	.
CC(=O)Nc1nc(NC(C)=O)c2[nH]c(CO)nc2n1	.	.	.	.	13.6%[13.5 µM]
COc1ccc(-n2c(-c3ccc(Br)cc3)n[nH]c2=S)cc1	2.51µM*	-9.2%	-9.5%	2.24µM*	.
SMILES	Gal4-VP16 FLuc	PLK1 PBD inh	Sfp inh	RORgamma inh	ALDH1A1 block
Cc1cc2c(nc1C)CCCN2C[C@@H](O)CN1CCN(C)CC1	-4.0%[10 µM]	.	-10.5%	-24.4%[10 µM]	-12.1%[13.5 µM]
C[C@H](Cc1ccccc1)Nc1ncnc2c1ncn2[C@@H]1O[C@H](CO)[C@H](O)[C@H]1O	.	.	.	.	26.1%
O=C(c1cc([N+](=O)[O-])ccc1Cl)N1CCN(Cc2ccccc2)CC1	.	-6.7%	-11.4%	.	.
O=[N+]([O-])c1ccccc1/C=N/n1c(C2CCCCC2)n[nH]c1=S	35.5µM*	21.2µM*	50.1µM*	?	7.08µM*
CCn1c(COc2ccccc2OC)nc2ccccc21	?	-15.7%	-1.2%	12.6µM*	.
COc1cc(OC)c2ccc(=O)oc2c1C(CCN1CCCC(C)C1)c1ccc(N(C)C)cc1 (stereo not given)	-6.7%	-3.1%	3.4%	-4.2%	.
Nc1ccc(S(=O)(=O)c2ccc(N3CCOCC3)c(N)c2)cc1	.	-17.5%	.	.	.
COc1ccc2c(-c3ccccc3)cc(SCC(=O)NC3CCS(=O)(=O)C3)nc2c1 (stereo not given)	-5.8%	-3.0%	-5.4%	11.2µM*	?
CCc1ccc(NC(=O)CCS(=O)(=O)c2cccc3nsnc23)cc1	14.6%	-24.0%	79.4µM*	0.4%	-11.4%
COC(=O)C1=C(O)/C(=C\c2ccc(CNS(=O)(=O)c3ccc(Cl)cc3)o2)N=C1C	?	-16.4%	35.5µM*	?	-8.1%
CCN(CC)S(=O)(=O)c1ccc(C(=O)Nc2nnc(COC)o2)cc1	15.8µM*	-6.6%	-19.4%	3.55µM*	-5.1%
O=C(CC1SC(=O)N(c2ccccc2)C1=O)Nc1ccc(Cl)cc1 (stereo not given)	-6.1%	10.6µM*	-18.7%	15.8µM*	.
COc1ccc(NC(=S)N(CCCN2CCOCC2)C(C)c2cc3cccc(OC)c3o2)cc1 (stereo not given)	-8.5%[10 µM]	-3.2%	14.7%	-2.2%	?
Cc1cc(C)c(S(N)(=O)=O)c(C)c1-n1cnnn1	3.3%	2.1%	15.4%	8.91µM*	16.1%
Cc1ccc(C(=O)CC2(O)C(=O)N(Cc3ccc4c(c3)OCO4)c3ccccc32)cc1 (stereo not given)	-7.1%	-14.4%	1.5%	46.2%	1.41µM*
Cc1nc(Nc2cccc(C(C)O)c2)c2nnn(Cc3ccccc3F)c2n1 (stereo not given)	-11.5%	-1.4%	15.0%	-9.2%	4.47µM*
